In PubChem BioAssay (NCI):
The panel holds about 79,000 compounds, 15% with a hit somewhere; the sample as a whole holds those more often. Values without a mark were called inactive. Activity calls are given as the source filed them. Rule as the data show it: active = growth inhibition above about 70%; inactive = the rest.

Legend:
[1] = NCI Yeast Anticancer Drug Screen. Data for the rad50 strain (AID 155);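 also: 0% = growth of vehicle-only cultures of the same strain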; settings: S. cerevisiae rad50 strain growth inhibition, active compounds read high
How it was run: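 Genetically altered yeast (DNA repair pathway); compound treatment; growth inhibition vs vehicle ctrl.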

[2] = NCI Yeast Anticancer Drug Screen. Data for the mec2-1 strain (AID 157); settings: S. cerevisiae mec2-1 strain, active compounds read high
How it was run: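 Growth inhibition is read against vehicle-treated controls after compound exposure of the mec2-1 yeast strain, which is defective in DNA damage repair or cell cycle control.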

[3] = NCI Yeast Anticancer Drug Screen. Data for the sgs1 mgt1 strain (AID 161);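 also: 0% = growth of cultures given vehicle only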; settings: S. cerevisiae sgs1 mgt1 strain, active compounds read high
How it was run: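 Growth of a repair-deficient yeast mutant was monitored after compound treatment and expressed as inhibition relative to vehicle-treated cultures.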

[4] = NCI Yeast Anticancer Drug Screen. Data for the cln2 rad14 strain (AID 165);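 also: 0% = growth equal to vehicle treated cultures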; settings: S. cerevisiae cln2 rad14 strain, active compounds read high
How it was run: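 Growth inhibition, relative to vehicle-treated controls, is the read-out. The test organism is a yeast strain with defined genetic alterations, cln2 rad14.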

[5] = NCI Yeast Anticancer Drug Screen. Data for the bub3 strain (AID 167); settings: S. cerevisiae bub3 mutant strain, active compounds read high
How it was run: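 Yeast carrying a defined mutation is treated with each compound, and growth is compared with that of vehicle-exposed cells to give inhibition.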

[6] = NCI Yeast Anticancer Drug Screen. Data for the mlh1 rad18 strain (AID 175); settings: S. cerevisiae mlh1 rad18 strain growth inhibition, active compounds read high
How it was run: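 Cells of a genetically altered yeast strain, deficient in DNA damage repair, were treated with compound. Their growth was then compared with that of vehicle-treated cultures to give inhibition.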

[7] = at 5.0 µM (retest, dose inferred, filed as 0.5)
[8] = at 50.0 µM (retest, dose inferred, filed as 5.0)

SMILES	growth inhibition [1, 7]	growth inhibition [1, 8]	growth inhibition ([1]; at 50.0 µM)	growth inhibition [2, 7]	growth inhibition [2, 8]	growth inhibition ([2]; at 50.0 µM)	growth inhibition [3, 7]	growth inhibition [3, 8]	growth inhibition ([3]; at 50.0 µM)	growth inhibition [4, 7]	growth inhibition [4, 8]	growth inhibition ([4]; at 50.0 µM)	growth inhibition [5, 7]	growth inhibition [5, 8]	growth inhibition ([5]; at 50.0 µM)	growth inhibition [6, 7]	growth inhibition [6, 8]	growth inhibition ([6]; at 50.0 µM)
COC1CC2CCC(C)[C@](O)(O2)C(=O)C(=O)N2CCCCC2C(=O)OC(C(C)CC2CCC(O)C(OC)C2)CC(=O)C(C)C=C(C)C(OC(=O)CCCN2CCCC2)C(OC)C(=O)C(C)CC(C)/C=C/C=C/C=C\1C (some centres not stated)	96% (active)	98% (active)	90% (active)	98% (active)	98% (active)	92.3% (active)	97% (active)	97% (active)	92.9% (active)	91% (active)	96% (active)	88.2% (active)	97% (active)	98% (active)	92% (active)	96% (active)	98% (active)	91.5% (active)
CCOC(=O)C(C(=O)OCC)C(=O)c1ccc2c(c1)OCO2	3%	83% (active)	52.4%	2%	75% (active)	35.5%	5%	90% (active)	86.9% (active)	10%	21%	1.25%	7%	81% (active)	89.2% (active)	4%	94% (active)	60.4%
CC1(C)CC(=O)C(C=NC(=S)c2ccccc2)=C(O)C1	21%	27%	-43.3%	4%	13%	-54%	6%	9%	-37.1%	11%	14%	-0.6%	20%	32%	-13.4%	14%	27%	22.1%
CC(C)(C)OC(=O)N(CCCCNC(=O)OCc1ccccc1)CCCNC(=O)OCc1ccccc1	9%	9%	23.1%	7%	-4%	14.8%	-19%	-3%	-1.15%	0%	18%	-0.85%	2%	-1%	-13.4%	9%	9%	-57.7%
CN(C)CCNc1ccc([N+](=O)[O-])c2nc3ccccc3c(N)c12	-34%	-7%	-1.9%	-37%	6%	-40.8%	34%	-24%	45.9%	-17%	0%	8.55%	-8%	12%	-7.15%	-53%	-10%	65.8%
O=C(Nc1ccc(Br)cc1)Oc1ccccc1C(=O)Nc1ccccc1	6%	95% (active)	79.1% (active)	1%	96% (active)	70.3% (active)	0%	98% (active)	91% (active)	2%	94% (active)	54.2%	5%	98% (active)	89.9% (active)	4%	96% (active)	97.8% (active)
Cc1[nH]nc(C(=O)OC(C)C)c1N=NN(C)C	-65%	94% (active)	98.2% (active)	-43%	98% (active)	98.7% (active)	-46%	96% (active)	96.2% (active)	-69%	97% (active)	97.3% (active)	-64%	95% (active)	98.3% (active)	-115%	95% (active)	98.7% (active)
CSC(=Nc1ccc(Cl)cc1)N1CC=Cc2ccccc21	2%	-1%	-1.85%	-13%	12%	5.85%	-15%	23%	43.4%	9%	-4%	42.8%	49%	82% (active)	81.8% (active)	0%	-1%	12.3%
O=c1[nH]c2ccccc2c2oc3ccccc3c12	-14%	83% (active)	63.5%	-10%	71% (active)	51.5%	-4%	69%	64.5%	18%	32%	25.4%	-10%	88% (active)	46.5%	-18%	94% (active)	68.3%
CC(=O)NNc1nc(C)c(C(=O)NNC(=O)C(=O)Nc2ccc(Cl)cc2Cl)s1	1%	82% (active)	54.6%	1%	94% (active)	39.4%	5%	87% (active)	53.2%	-4%	85% (active)	-38.2%	5%	89% (active)	45.4%	-2%	89% (active)	73.9% (active)
COc1ccc2c(C#N)cc3c(c[n+](C)c4ccccc34)c2c1	25%	78% (active)	92% (active)	13%	58%	86.4% (active)	19%	71% (active)	87.8% (active)	15%	48%	80.7% (active)	-2%	65%	78% (active)	21%	83% (active)	92% (active)
O=[N+]([O-])c1cc([N+](=O)[O-])c2ccccc2c1O	17%	90% (active)	75% (active)	8%	90% (active)	65.1%	7%	89% (active)	88.8% (active)	-6%	48%	52%	2%	87% (active)	61%	9%	92% (active)	82.3% (active)
C[n+]1c(/C=C/c2ccccc2Cl)sc2ccccc21	83% (active)	96% (active)	97.2% (active)	99% (active)	99% (active)	94.2% (active)	52%	88% (active)	98.2% (active)	59%	92% (active)	98.5% (active)	98% (active)	98% (active)	89.5% (active)	98% (active)	98% (active)	98.7% (active)
CC(C)(C)CC(C)(C)N[P+](NC(C)(C)CC(C)(C)C)(NC(C)(C)CC(C)(C)C)NC(C)(C)CC(C)(C)C	89% (active)	98% (active)	83.2% (active)	97% (active)	99% (active)	88.3% (active)	81% (active)	99% (active)	91.5% (active)	84% (active)	99% (active)	90.7% (active)	96% (active)	99% (active)	90.5% (active)	94% (active)	98% (active)	90.7% (active)
CCOC(=O)c1cc(C)c(O)c(C(=O)OCC)c1	-9%	4%	-0.45%	-12%	-27%	16.1%	1%	22%	0.65%	26%	31%	6.8%	13%	27%	52.4%	-28%	-9%	-10.8%
CCCCC1C(=S)N(c2ccccc2)N(c2ccccc2)C1=S	0%	-2%	24.1%	2%	-13%	40.9%	5%	-14%	82.8% (active)	0%	-10%	8.6%	3%	-6%	37%	-7%	3%	60.4%
Oc1c(Cl)c(Cl)c2ncccc2c1Cl	14%	13%	55.8%	10%	13%	-8.8%	11%	15%	49%	4%	5%	-26.4%	5%	37%	48.6%	7%	12%	45.5%
O=C(CC(O)c1ccccc1)Sc1ccccc1 (configuration not stated)	-1%	13%	72% (active)	-2%	8%	50%	1%	42%	63.1%	-2%	-7%	-9.2%	-6%	4%	80% (active)	-8%	20%	74% (active)
O=C1C(c2ccccc2)CS(=O)(=O)CC1c1ccccc1 (configuration not stated)	-10%	0%	14%	-8%	7%	2.85%	5%	7%	57.1%	3%	-4%	7%	-3%	-12%	-7.65%	13%	9%	12.6%
